Test results as given in ChEMBL document CHEMBL4513216, “Probing the Open Global Health Chemical Diversity Library for Multistage-Active Starting Points for Next-Generation Antimalarials” (ACS Infect Dis, 2020).
Among all 69,000 compounds or so, about 8,600 (12%) showed an effect of 50% or more. The sample as a whole holds a higher share of strong results than the screen did.

System: Plasmodium berghei
Assay: Screen against P. berghei liver stage (PbLuc), transformed with Luciferase, at 10uM
Assay type: functional, HepG2
Settings: tested at 10 uM

SMILES | INHIBITION
Cc1csc([C@@H]2C[C@@H]3CCN(C(=O)c4ccnnc4)C[C@H]3O2)n1 | -19%
Fc1cnc(N2CCCC3(CN(Cc4ccccc4)CCO3)C2)nc1 (stereo not drawn) | -15.3%
COc1nc2ccn(CCc3scnc3C)c(=O)c2cc1C#N | 45.7%
CC(=O)CCC(=O)N1CCC2(CC1)N=C(CCC(C)C)NC2=O | -40.7%
CCOc1ccc(SCCS(=O)(=O)CC)cc1 | 3.84%
c1cncc(-c2nnn3c2COCC(CNC2CCOCC2)C3)c1 (stereo not drawn) | 33.4%
CCn1cc(CN2CCCN(C(=O)C3(C)CCOCC3)CC2)cn1 | 55.4%
Cc1nc(-c2c(C)noc2C)cc(C2CCN(CC(=O)N(C)C)CC2)n1 | 13.8%
CN(C)c1ccc(NC(=O)NCc2cccnc2N(C)C)cn1 | 17.5%
COCCN1CCC2(CCCN(c3ncccn3)C2)C1 (stereo not drawn) | 48.3%
C[C@@H]1CN(Cc2cc3ccccc3n2C)CC[C@]1(C)O | -13.6%
Cc1cc(C(F)(F)F)nc(CNC(=O)CCCN2CCCCC2)n1 | 48%
CC(C)CN1C(=O)CO[C@@H]2CN(C(=O)[C@H]3CCCO3)C[C@H]21 | 36.4%
CCNc1nnc(SCc2nnc(C(C)(C)C)o2)s1 | -7.93%
CCN1C(=O)CCCC12CCCN(C(=O)c1occc1C)C2 (stereo not drawn) | 23.5%
CCOCC1CN(S(=O)(=O)N(C)C)Cc2cnn(CC3CC3)c21 (stereo not drawn) | -57.7%
CCOCC1CN(Cc2ccccn2)Cc2nn(CC3CC3)cc21 (stereo not drawn) | -2.17%
Cc1ccc(NC(=O)Nc2c[nH]c(=O)[nH]c2=O)c(C)c1 | 50.8%
COc1ccccc1NC(=O)C1(c2ccccc2)CCOCC1 | 6.26%
COc1cc(N(C)Cc2cc(C(C)(C)C)n[nH]2)ncn1 | -45%
O=C(CN1CCOC(c2ccc(Cl)s2)C1)NCc1ccco1 (stereo not drawn) | 52.8%
Cc1nnc(NC(=O)NCC(C)N2CCOCC2)s1 (stereo not drawn) | 2.05%

SMILES | INHIBITION
Cc1cc(F)ccc1N1CCCC(NC(=O)CCc2ccncc2)C1 (stereo not drawn) | 29%
Cc1nc(N2CCOCC2)nc2c1CN(CC(=O)N(C)C)CC2 | 16.8%
O=C(Cc1ccc(F)cc1)NCc1ccc(C(=O)O)o1 | 1.62%
O=C(O)[C@@H]1CN(C(=O)c2ccc(O)cc2)C[C@H]1c1cccc(F)c1 | -19.5%
CN(CC(=O)N1CCC(OCc2cccnc2)CC1)c1ccccc1 | 5.91%
CCCC1(CO)CCCN(c2ncnc3c2c(C)nn3C)C1 (stereo not drawn) | 25.9%
CCc1noc(CC)c1CNC(=O)Nc1ccc2[nH]nnc2c1 | 27.2%
O=C(NC1CC1)c1cc(C2CCCN(Cc3ccccn3)C2)no1 (stereo not drawn) | -8.12%
CCN(CC)c1ccc2ccc(C(=O)N(C)C)cn12 | 57.1%
CN(Cc1cccc(C#N)c1)c1ncc(C(N)=O)cc1Cl | 66.3%
Cc1ccc2c(n1)N(CCn1cccn1)CCN(C1CCOCC1)C2 | -77.4%
O=C(CCN1CCOC(CNc2cccnn2)C1)NC1CCCCC1 (stereo not drawn) | 9.64%
Cc1nc(C2CCCN2C(=O)c2ccc(F)cc2)ncc1C(N)=O (stereo not drawn) | 55.6%
CN(Cc1cccnc1)C[C@@H]1OC[C@H]2CN(Cc3ccoc3)CC[C@H]21 | 2.79%
CC(=O)N1CCC[C@@H](NCc2cccc(F)c2)[C@@H]1c1ccc(C)s1 | -32.2%
c1coc(CN2C[C@@H]3OCCN(CCN4CCCC4)[C@@H]3C2)c1 | 36.4%
Cc1cnc(NCc2cnn(C)c2)nc1-c1cnn(C)c1 | 61.2%
CCOCc1ccccc1NC(=O)NCC(C)(O)c1ccsc1 (stereo not drawn) | 11%
CN(Cc1ccc([S+](C)[O-])cc1)c1ccccn1 (stereo not drawn) | 40.5%
CO[C@H]1CN(C(=O)OC(C)(C)C)CC1NCc1cccn1C (stereo partly drawn) | 54.5%
O=C1CC(c2ccc3c(c2)OCO3)c2snc(C(=O)O)c2N1 (stereo not drawn) | 15.1%
CCc1noc(CNc2cc(F)ccc2OCC2CCCO2)n1 (stereo not drawn) | 1.81%

SMILES | INHIBITION
N#Cc1cccnc1NCc1cccnc1N1CCCCC1 | 51.7%
Cc1nc(NC(=O)NC2CC(=O)N(C)C2)nn1C(C)C (stereo not drawn) | 40.6%
CCn1nc(C)cc1C(=O)N1C[C@@H]2C[C@@H](C)O[C@@H]2C1 | 1.7%
CN(C)CCNc1ccc(-c2nc(-c3ccccc3F)no2)cn1 | 80.7%
COCCN1CCn2cc(CN(C)Cc3ccco3)nc2C1 | 73%
CCOc1ccc(CSC(C)c2nc(C)no2)nc1 (stereo not drawn) | 60.2%
COc1ccc(CC(=O)N2CCCCC2Cn2cc(C)cn2)cc1F (stereo not drawn) | -2.19%
Cn1nc(CNc2ncccn2)c2c1CN(c1cnccn1)CC2 | 32.1%
Cc1cc(N2CCCN(C(=O)Cc3ccc(O)c(Cl)c3)CC2)ccn1 | 65.1%
COc1cccc(CCC(=O)N2CCC[C@@H](N)[C@@H]2c2ccccc2F)c1 | 14.4%
CCC(CO)N(Cc1cccs1)C(=O)Cc1ccncc1 (stereo not drawn) | 41.4%
Cc1nc(C)n(CC2CCCN(CCC(=O)N3CCOCC3)C2)n1 (stereo not drawn) | -2.19%
O=C(Nc1cnn(CCN2CCOCC2)c1)c1ccccc1Cl | -13.4%
COc1ccccc1-c1nnc2n1N=C(N)C(C#N)S2 (stereo not drawn) | 34.3%
c1cncc(-c2noc(CN3CCCCC3Cn3cccn3)n2)c1 (stereo not drawn) | 33.8%
Cc1c(Br)cnn1C(C)C(=O)Nc1nncs1 (stereo not drawn) | 39.9%
CSc1ncccc1C(=O)N1C[C@@H]2CC[C@H]1CN(C(C)=O)C2 | -31.1%
Cc1cnn(C2CN(Cc3noc(-c4ccccc4)n3)C2)c1 | 8.77%
O=C1N(Cc2ccc(F)c(F)c2)CCCC12CCN(C1CCCC1)C2 (stereo not drawn) | 37.4%
CCN(CC)C(=O)Cn1ccc2cc(NC(=O)COC)ccc21 | -7.267%
Cc1oncc1C(=O)N1CCC2(CC1)CC(N1CCOCC1)C2 | -15.9%
COc1cc2c(cc1CNC(Cc1cccs1)c1nccs1)OCO2 (stereo not drawn) | 20.07%

SMILES | INHIBITION
O=C(Cn1cccnc1=O)NC(Cc1ccsc1)c1nccs1 (stereo not drawn) | 29.3%
Cc1cc(N2CCN(C(=O)[C@@H]3C[C@H]4C=C[C@@H]3C4)CC2)cc(C)n1 | -1.84%
CN(C)c1nc2n(c(=O)n1)CCN2C(=O)Nc1cccc(Cl)c1 | 78.1%
CC(C)=CCN1C[C@@H]2CC[C@H]1CN(C(=O)c1ccc3nc[nH]c3c1)C2 | 10.3%
C=C(C)COc1cccc(C(=O)NCCCc2nnn[nH]2)c1 | 9.41%
CN(C)CC(=O)N1CCCC2(CCN(c3ccccc3)C2=O)C1 (stereo not drawn) | -4.82%
CC(O)CN1CCN(C(=O)c2sccc2C2CC2)CC1 (stereo not drawn) | -1.14%
O=C1NCCN1C1CCCN(Cc2coc(-c3ccc(F)cc3)n2)C1 (stereo not drawn) | 75.2%
Cc1nn(C)c(N(C)C)c1CNC(C)c1cccc(OC(C)C)c1 (stereo not drawn) | 27.4%
Cc1nc(C(=O)N2CCN(S(C)(=O)=O)CC2)c(-c2ccccc2Cl)s1 | 23%
CC(C)[C@H](N)C(=O)N1CCSc2ccccc2C1 | -20.5%
CC(=O)N1CCN(CC(C)(O)c2cccc(C(F)(F)F)c2)CC1 (stereo not drawn) | 33.3%
Clc1ccc(CN2CCCC2Cn2cncn2)c2ncccc12 (stereo not drawn) | 23.45%
O=C(c1cccnc1N1CCOCC1)N1CCCC(n2cncn2)C1 (stereo not drawn) | 36.1%
CCN1CCC2(CCN(Cc3nccs3)CC2)C1=O | -28.8%
Cc1cnc(-c2nc(O)c3c(n2)CN(C(=O)C2CC2)CC3)cn1 | 9.98%
CS(=O)(=O)CCC(=O)Nc1cc(F)ccc1OCC1CCCO1 (stereo not drawn) | -14%
Cn1cc(CN2CCc3ccc(=O)n(Cc4ccncc4)c3CC2)cn1 | 20.6%
CC(=O)N1[C@H](Cn2cncn2)C[C@@H]2CN(C(=O)c3ccoc3)CC[C@@H]21 | -22.1%
CCOc1ccccc1N1CCN(C(=O)c2cc[nH]n2)CC1 | 44.1%
CCCOc1cc(CNC(=O)Nc2ccccn2)ccn1 | 3.87%
c1ccc(-c2cccc(-c3ccn(CCN4CCCCC4)n3)c2)nc1 | 48.4%

SMILES | INHIBITION
Cn1c(Cn2ncc(N3CCCC3)cc2=O)nc2ccccc21 | 37.6%
Cc1cnn(CCNCC(O)c2ccc(F)c(F)c2)c1 (stereo not drawn) | 7.21%
Cc1ncsc1CNCC(C)c1nc2ccccc2o1 (stereo not drawn) | 50%
O=C(CCc1ccc(-n2cnnn2)cc1)Nc1nncs1 | 40.6%
NCc1cn(CC2CCCN(C(=O)CC3=CCCCC3)C2)nn1 (stereo not drawn) | 58.5%
CN(C)C(=O)c1cccc(C2CNCCN2C)c1 (stereo not drawn) | 15.255%
CN(C)C(=O)N1C[C@H]2CC[C@@H](C1)N(Cc1nnc(C3CC3)o1)C2 | 28%
COCCn1c2c(ccc1=O)CCN(C(=O)Cc1cccs1)CC2 | -14.2%
COc1cccc(-c2cccc(CN3C[C@H]4CC[C@@H](C3)N(C)C4=O)c2)c1 | 61%
CN(CCCN1CCCCCC1)C(=O)c1ccccc1NCC(=O)O | 14.9%
CC(C)c1nc(C2CCCN2C(=O)c2nccnc2N)no1 (stereo not drawn) | 61.1%
c1ccc(CO[C@H]2CO[C@@]3(CCN(Cc4ccoc4)C3)C2)nc1 | 14.2%
COc1ccc(C(=O)N(Cc2cnn(C)c2)C(C)C)cc1OC(F)F | 33.3%
Cc1ccc(-c2cc(N)c(=O)n(CC(=O)NC3CCCC3)n2)s1 | 6.32%
Cc1ccc(CN2CCC[C@@H]3CN(C(=O)c4ccco4)C[C@@H]32)o1 | -2.35%
COc1ccc(OC)c(C(=O)N2C[C@@H]3CC[C@H]2CN(C)C3)c1 | 9.56%
CC(=O)c1ccc(N2CCC3(CC2)CC(=O)N(C)C3)nc1 | 34.1%
Cc1cc(O)c(OCC(=O)Nc2nccs2)cn1 | -18%
COC(=O)CCC(=O)N(Cc1ccc2cc[nH]c2c1)C1CC1 | -8.8%
CSCc1cccc(S(=O)(=O)NCc2cnn(C)c2C)c1 | 78.3%
